Measurements taken from PMC5700166.

The sequences below were run against T1, GST-Dm-Relish (Drosophila melanogaster, UniProt Q94527 99-473) (assay: protein-binding microarray (PBM); PBM: ~300 nM protein, 6 mM HEPES pH 7.8, 80 mM KCl, 0.5 mM EDTA, 0.5 mM EGTA, 6% glycerol, 35 ng/ul poly-dIdC, 1% milk, 1 h, room temperature; Ap Aiptasia and Nv Nematostella (sea anemones) / Co Capsaspora / Aq Amphimedon (sponge) / Dm Drosophila / Hu human; RHD is the Rel homology domain; high values mean tight binding). Conditions: dsDNA, one strand shown.
T1 sequence: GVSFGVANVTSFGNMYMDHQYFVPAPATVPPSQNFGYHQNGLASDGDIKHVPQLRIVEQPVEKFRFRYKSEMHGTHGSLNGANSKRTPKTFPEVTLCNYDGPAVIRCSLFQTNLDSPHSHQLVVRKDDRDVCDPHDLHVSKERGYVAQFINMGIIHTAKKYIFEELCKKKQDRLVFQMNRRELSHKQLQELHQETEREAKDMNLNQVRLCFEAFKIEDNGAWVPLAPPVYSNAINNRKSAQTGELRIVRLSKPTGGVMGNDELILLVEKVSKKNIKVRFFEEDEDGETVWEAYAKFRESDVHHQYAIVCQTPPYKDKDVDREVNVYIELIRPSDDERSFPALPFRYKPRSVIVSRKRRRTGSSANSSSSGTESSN
In the case of “CCGATTAACATCAGTTTTTTCCATGATGTTAATCGGGTCTTGATTCGCTTGACGCTGCTG”, the binding signal is reported as 1.54 z-score.
“CCGATTAACATCAAATGTACTAATGATGTTAATCGGGTCTTGATTCGCTTGACGCTGCTG” was tested, and the binding signal was 1.5 z-score.
For “CCGATTAACATCAAATTTTCCACTGATGTTAATCGGGTCTTGATTCGCTTGACGCTGCTG”, the binding signal was 1.2 z-score.
“CCGATTAACATCAAGTAGTTTCCTGATGTTAATCGGGTCTTGATTCGCTTGACGCTGCTG” was tested, and the binding signal was 2.37 z-score.
Sequence “CCGATTAACATCAGGAATTCACATGATGTTAATCGGGTCTTGATTCGCTTGACGCTGCTG” has a binding signal of 5.7 z-score.
For “CCGATTAACATCACGTGATTTCCTGATGTTAATCGGGTCTTGATTCGCTTGACGCTGCTG”, the binding signal was 4.11 z-score.
For “CCGATTAACATCAGTAGTTTCCATGATGTTAATCGGGTCTTGATTCGCTTGACGCTGCTG”, the binding signal was 1.79 z-score.
“CCGATTAACATCAAGTTTTTTCCTGATGTTAATCGGGTCTTGATTCGCTTGACGCTGCTG” showed a binding signal of 1.98 z-score.
“CCGATTAACATCACGTATTTTCCTGATGTTAATCGGGTCTTGATTCGCTTGACGCTGCTG” gave a binding signal of 1.2 z-score.
With “CCGATTAACATCAGGCGGTAAGGTGATGTTAATCGGGTCTTGATTCGCTTGACGCTGCTG” the binding signal was 1.01 z-score.
“CCGATTAACATCACTGGAAATTCTGATGTTAATCGGGTCTTGATTCGCTTGACGCTGCTG” was tested, and the binding signal was 1.59 z-score.
“CCGATTAACATCATAAAAAAAAATGATGTTAATCGGGTCTTGATTCGCTTGACGCTGCTG” gave a binding signal of 1.27 z-score.
Work on “CCGATTAACATCACTATTGTACATGATGTTAATCGGGTCTTGATTCGCTTGACGCTGCTG” yielded a binding signal of 1.29 z-score.
With “CCGATTAACATCACGTAAATCCATGATGTTAATCGGGTCTTGATTCGCTTGACGCTGCTG” the binding signal was 1 z-score.
